# Laboratory results from PubChem BioAssay (EPA / NIEHS).
# Where “and” joins values, the source holds several entries; their conditions need not be identical. Equal entries are not always repeated. Results filed as inconclusive are left out. More than one record can exist for a structure, and the calls need not agree. Calls of active or inactive are those of the source. How the source made its calls: active means hit-call score of the fitted dose curve at least 0.9, where 1 is the maximum; inconclusive means response in the unintended direction; inactive means score below 0.9.
# Target: mouse Estrogen Receptor alpha (Era), Esr1 (gene 13982) (UniProt P19785)
# Sequence (P19785 whole entry, looked up): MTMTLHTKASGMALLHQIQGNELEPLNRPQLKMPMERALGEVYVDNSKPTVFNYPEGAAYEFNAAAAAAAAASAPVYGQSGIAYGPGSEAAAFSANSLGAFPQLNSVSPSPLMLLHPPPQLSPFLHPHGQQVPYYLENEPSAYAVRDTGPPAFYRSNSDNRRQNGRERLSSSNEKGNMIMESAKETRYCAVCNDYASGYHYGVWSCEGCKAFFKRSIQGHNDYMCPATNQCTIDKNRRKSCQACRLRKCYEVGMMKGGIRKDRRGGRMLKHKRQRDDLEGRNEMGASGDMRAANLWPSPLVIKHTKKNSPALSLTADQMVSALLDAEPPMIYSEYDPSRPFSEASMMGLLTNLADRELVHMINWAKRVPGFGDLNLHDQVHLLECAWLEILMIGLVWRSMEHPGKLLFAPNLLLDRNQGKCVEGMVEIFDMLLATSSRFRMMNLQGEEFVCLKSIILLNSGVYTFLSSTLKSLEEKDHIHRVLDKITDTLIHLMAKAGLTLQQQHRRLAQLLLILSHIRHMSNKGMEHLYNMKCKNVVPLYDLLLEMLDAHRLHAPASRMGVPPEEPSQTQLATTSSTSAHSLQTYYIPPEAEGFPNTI
# Experiment: NVS_NR_mERa: NovaScreen (NVS) Nuclear Receptor Binding Assay for mouse Estrogen Receptor alpha (Era) (AID 2283378)
# Protocol: NVS_NR_mERa is a biochemical, single-readout assay that uses extracted gene-proteins in a cell-free assay. Measurements were taken 18 hours after chemical dosing in a 96-well plate.NVS_NR_mERa is one of one assay component(s) measured or calculated from the NVS_NR_mERa assay. It is designed to make measurements of radioligand binding, a form of binding reporter, as detected with scintillation counting signals by Filter-based radiodetection technology.Data from the assay component NVS_NR_mERa was analyzed into 1 assay endpoint. This assay endpoint, NVS_NR_mERa, was analyzed in the positive analysis fitting direction relative to DMSO as the negative control and baseline of activity. Using a type of binding reporter, loss-of-signal activity can be used to understand changes in the binding as they relate to the gene Esr1. Furthermore, this assay endpoint can be referred to as a primary readout, because the performed assay has only produced 1 assay endpoint. To generalize the intended target to other relatable targets, this assay endpoint is annotated to the nuclear receptor intended target family, where the subfamily is steroidal.
# Binding assays used specific radioligands (tritiated, iodinated) with non-radioactive competitive displacement ligands in agonist or antagonist protocols (as indicated) and various reference compounds and inhibitors to titrate specific binding to receptors and transporters. Most enzyme assays (CYPs, kinases, phosphatases, proteases, HDACs) used recombinant protein and specific substrates (fluorescence mostly, some colorimetric and radioactive) and inhibitors, followed by a biochemical separation of substrate and product. All assays for the biochemical HTS were initially run in duplicate at a single concentration (10 uM for CYP450 assays and 25 uM for all others). […] Each assay was run with positive and negative controls, and concurrent controls on every plate. The follow-up (secondary) screen tested active chemical-pairs in concentration series, as well as a few additional assays not tested in the primary screen, some selected negative inactives, and several cases re-run in the concentration series for confirmatory purposes.
SMILES,AC50,outcome
C[C@]12CC[C@@H]3c4ccc(O)cc4C[C@@H](CCCCCCCCCS(=O)CCCC(F)(F)C(F)(F)F)[C@H]3[C@@H]1CC[C@@H]2O (stereo partly drawn),3.4 µM (active) and 2.01 µM (active),inactive
C#C[C@]1(O)CC[C@H]2[C@@H]3CCC4=CC(=O)CC[C@@H]4[C@H]3CC[C@@]21CC,–,inactive
C[C@]12C[C@H](O)[C@H]3[C@@H](CCC4=CC(=O)CC[C@@]43C)[C@@H]1CC[C@@H]2C(=O)CO,–,inactive
O=C(c1ccc(O)cc1O)c1ccc(O)cc1O,470 nM (active) and 647 nM (active) and 1.69 µM (active),inactive
CC(=O)[C@H]1CC[C@H]2[C@@H]3CCC4=CC(=O)CC[C@]4(C)[C@H]3CC[C@]12C,17.4 µM (active),inactive
CC(=O)S[C@@H]1CC2=CC(=O)CC[C@]2(C)[C@H]2CC[C@@]3(C)[C@@H](CC[C@@]34CCC(=O)O4)[C@H]12,6.63 µM (active),inactive
CC(C)CCCCCCc1ccc(O)cc1,3.14 µM (active) and 7.57 nM (active) and 7.26 µM (active),inactive
O=C(c1ccccc1)C1CCCCC1,–,inactive
O=C(O)c1ccccc1,–,inactive
CC(C)(c1ccc(O)cc1)c1ccc(O)cc1,–,inactive
N[C@@H](Cc1cc(I)c(Oc2ccc(O)c(I)c2)c(I)c1)C(=O)O,1.65 µM (active) and 20 µM (active) and 4.66 µM (active),inactive
CCOC(=O)c1ccc(O)cc1,–,inactive
